# From PubChem BioAssay
# Active and inactive are the calls of the source.
# What was measured:
# Albumin (Bos taurus) = Albumin (Bos taurus) (UniProt P02769); assay: bovine serum albumin binders on microarray, profiling panel, artefact control for SMM control protein annotation, biochemical, small-molecule microarray, Alexa647 label, 635/667 nm fluorescence (AID 1118); settings: BSA-A647 binding, fluorescence 635 nm, higher = more signal;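 further: score merges 667 nm emission intensity and signal-to-noise per printed compound spot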
# Chain of Albumin (Bos taurus) (P02769 whole entry, looked up): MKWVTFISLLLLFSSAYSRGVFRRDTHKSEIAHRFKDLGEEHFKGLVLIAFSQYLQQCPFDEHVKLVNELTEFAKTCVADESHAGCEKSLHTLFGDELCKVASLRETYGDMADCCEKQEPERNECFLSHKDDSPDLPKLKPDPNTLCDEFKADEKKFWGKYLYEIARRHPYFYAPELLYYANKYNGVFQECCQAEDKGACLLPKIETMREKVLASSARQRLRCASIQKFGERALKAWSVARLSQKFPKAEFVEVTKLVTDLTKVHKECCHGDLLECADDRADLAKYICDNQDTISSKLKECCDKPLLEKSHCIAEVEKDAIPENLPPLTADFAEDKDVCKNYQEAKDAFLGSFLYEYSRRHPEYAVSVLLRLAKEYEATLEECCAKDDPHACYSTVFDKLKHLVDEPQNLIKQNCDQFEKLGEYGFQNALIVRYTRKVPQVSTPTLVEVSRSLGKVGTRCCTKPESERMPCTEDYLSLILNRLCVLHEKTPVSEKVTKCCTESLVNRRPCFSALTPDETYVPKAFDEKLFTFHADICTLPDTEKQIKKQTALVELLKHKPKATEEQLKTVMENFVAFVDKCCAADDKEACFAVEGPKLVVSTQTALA
# [1] = small-molecule microarray binders of probe aXIP, primary screen, biochemical, NeuroSMM set, 635/667 nm fluorescence (AID 1119); settings: higher = more signal, called active from +8 up or from −8 down;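 further: probe is the protein aXip251-270 applied at 1 µg/mL to compound-printed slides; binding of probe to printed compounds measured as 667 nm fluorescence plus signal to noise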
# [2] = small-molecule binders of probe aNOTCH3, primary screen, biochemical, small-molecule microarray, 635/667 nm fluorescence (AID 1120); settings: higher = more signal;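 further: probe is a biotin-tagged antibody raised against NOTCH3 rather than NOTCH3 protein; score merges spot fluorescence near 667 nm with spot signal to noise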
# [3] = small-molecule binders of probe aNOTCH2, primary screen, biochemical, small-molecule microarray, 635/667 nm fluorescence (AID 1121); settings: higher = more signal;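 further: score merges feature fluorescence read at 667 nm with its signal to noise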
# [4] = molecular target: Carbonic anhydrase 2 (Homo sapiens) (UniProt P00918); assay: CAII small-molecule binders, profiling panel, biochemical, small-molecule microarray, Alexa647-labelled CAII (AID 1122); settings: CAII-A647 binding fluorescence, higher = more signal
# [5] = COS7 lysate on small-molecule microarray, probe aHis, 635 nm (AID 1123); settings: COS7 cell lysate, fluorescence, higher = more signal;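 further: z-score combines 667nm fluorescence intensity with signal-to-noise per printed compound spot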
# [6] = compound binding in COS7 lysate, probe aLAP1, primary screen, cell lysate, small-molecule microarray (AID 1124); settings: probe aLAP1, fluorescence, higher = more signal;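 further: lysate comes from COS7 cells expressing LAP1 and is applied at 0.3 µg/mL; score merges spot fluorescence near 667 nm with signal-to-noise over triplicate slides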
# Sam68 (KHDRBS1) = assay: Sam68 small-molecule binders, primary screen, biochemical, small-molecule microarray, 635 nm fluorescence (AID 1125); settings: small-molecule microarray binding, higher = more signal;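 further: score merges 667 nm channel intensity with signal to noise over triplicate slides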
# [7] = tested on: Chordin-like protein 2 (CHRDL2); assay: CHRDL2 small-molecule binders, primary screen, biochemical, small-molecule microarray, 635 nm fluorescence (AID 1126); settings: small-molecule microarray binding, fluorescence 635 nm; higher = more signal;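 further: printed compound slides probed with Chrdl2 protein at 4 µg/mL for 1 h at 4 C; score merges 667 nm emission intensity with signal to noise over three replicate slides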
# [8] = molecular target: Concanavalin-A (Canavalia ensiformis) (UniProt P02866); assay: ConA small-molecule binders, primary screen, artefact control for SMM control protein annotation, biochemical, small-molecule microarray, Alexa647 label, 635 nm (AID 1127); settings: ConA-A647 binding fluorescence, higher = more signal;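 further: z combines 667 nm emission intensity with signal-to-noise across three replicate slides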
# Chain of Concanavalin-A (Canavalia ensiformis) (P02866 whole entry, looked up): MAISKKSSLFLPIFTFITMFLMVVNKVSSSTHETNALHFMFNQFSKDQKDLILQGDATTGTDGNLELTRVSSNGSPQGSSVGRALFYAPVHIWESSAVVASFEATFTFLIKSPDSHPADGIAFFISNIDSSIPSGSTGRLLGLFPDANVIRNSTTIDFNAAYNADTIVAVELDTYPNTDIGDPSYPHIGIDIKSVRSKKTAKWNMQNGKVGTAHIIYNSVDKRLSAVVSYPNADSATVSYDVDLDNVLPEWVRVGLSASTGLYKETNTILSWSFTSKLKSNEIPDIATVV
# [9] = anti-His antibody binders, primary screen, artefact control for SMM control protein annotation, biochemical, small-molecule microarray, 635 nm fluorescence (AID 1128); settings: anti-His Alexa647 antibody binding, higher = more signal;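 further: score merges feature fluorescence with signal-to-noise for each printed compound spot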
# [10] = tested on: Human papillomavirus type 1a E7 protein (residues 1-88); assay: HPV1a E7 small-molecule binders, primary screen, biochemical, small-molecule microarray, residues 1-88, 635 nm (AID 1129); settings: small-molecule microarray binding, fluorescence 635 nm; higher = more signal
# [11] = molecular target: Focal adhesion kinase 1 (Homo sapiens) (UniProt Q05397); assay: small-molecule microarray binders of FAK, primary screen, biochemical, 635/667 nm fluorescence, BSA, DTT (AID 1130); settings: PTK2 binding, 635 nm fluorescence, higher = more signal;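 further: composite of spot emission at 667 nm and signal to noise over triplicate slides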
# Chain of Focal adhesion kinase 1 (Homo sapiens) (Q05397 whole entry, looked up): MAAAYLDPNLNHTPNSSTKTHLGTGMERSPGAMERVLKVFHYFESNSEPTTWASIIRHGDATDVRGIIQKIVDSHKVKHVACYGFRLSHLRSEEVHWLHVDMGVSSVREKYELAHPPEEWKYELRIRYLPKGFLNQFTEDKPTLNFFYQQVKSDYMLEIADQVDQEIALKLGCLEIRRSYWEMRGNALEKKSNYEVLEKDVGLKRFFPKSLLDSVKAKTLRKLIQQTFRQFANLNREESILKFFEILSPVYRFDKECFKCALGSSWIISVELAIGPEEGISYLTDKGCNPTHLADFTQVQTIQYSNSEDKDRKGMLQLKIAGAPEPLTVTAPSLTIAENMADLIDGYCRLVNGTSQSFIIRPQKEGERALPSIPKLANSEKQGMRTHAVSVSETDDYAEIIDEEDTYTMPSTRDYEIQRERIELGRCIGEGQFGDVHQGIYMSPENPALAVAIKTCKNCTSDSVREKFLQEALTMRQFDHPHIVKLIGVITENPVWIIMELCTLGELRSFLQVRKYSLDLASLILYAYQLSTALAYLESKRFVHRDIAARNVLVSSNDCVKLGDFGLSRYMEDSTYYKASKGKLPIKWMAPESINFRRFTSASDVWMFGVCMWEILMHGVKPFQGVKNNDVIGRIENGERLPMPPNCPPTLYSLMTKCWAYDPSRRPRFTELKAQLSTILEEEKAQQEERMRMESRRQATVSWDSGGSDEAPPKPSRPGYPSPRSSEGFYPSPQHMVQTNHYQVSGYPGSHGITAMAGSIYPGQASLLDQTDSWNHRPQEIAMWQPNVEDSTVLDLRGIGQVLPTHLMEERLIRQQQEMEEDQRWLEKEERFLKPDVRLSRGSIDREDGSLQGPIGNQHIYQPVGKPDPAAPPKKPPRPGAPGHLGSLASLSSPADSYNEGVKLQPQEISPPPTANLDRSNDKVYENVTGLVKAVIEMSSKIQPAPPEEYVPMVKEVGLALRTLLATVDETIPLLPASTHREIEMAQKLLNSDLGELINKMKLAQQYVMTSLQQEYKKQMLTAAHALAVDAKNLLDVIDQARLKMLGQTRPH
# [12] = tested on: Fibrinogen (Alexa647-labelled); assay: fibrinogen binders on compound microarrays, profiling panel, artefact control for SMM control-protein annotation, biochemical, small-molecule microarray, 635/667 nm fluorescence (AID 1131); settings: fibrinogen-A647 binding fluorescence, higher = more signal;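 further: z-score merges 667 nm fluorescence with per-spot signal-to-noise over triplicate slides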
# [13] = molecular target: Follistatin (Homo sapiens) (UniProt P19883); assay: follistatin binders on small-molecule microarrays, primary screen, biochemical, small-molecule microarray, 635/667 nm fluorescence (AID 1132); settings: FST binding, 635 nm fluorescence, higher = more signal
# Chain of Follistatin (Homo sapiens) (P19883 whole entry, looked up): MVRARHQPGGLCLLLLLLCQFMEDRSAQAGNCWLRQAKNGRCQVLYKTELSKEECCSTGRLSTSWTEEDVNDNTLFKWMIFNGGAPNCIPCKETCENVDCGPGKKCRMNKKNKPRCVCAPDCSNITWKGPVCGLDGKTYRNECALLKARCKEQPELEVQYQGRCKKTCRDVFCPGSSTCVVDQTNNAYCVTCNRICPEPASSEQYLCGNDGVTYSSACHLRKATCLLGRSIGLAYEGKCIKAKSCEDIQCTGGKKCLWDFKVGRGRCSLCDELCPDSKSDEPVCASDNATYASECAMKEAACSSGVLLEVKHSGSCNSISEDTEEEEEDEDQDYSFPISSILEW
# [14] = molecular target: Fibroblast growth factor 2 (Homo sapiens) (UniProt P09038); assay: FGF2 binders on small-molecule microarrays, primary screen, biochemical, small-molecule microarray, 635/667 nm fluorescence (AID 1133); settings: small-molecule microarray binding, FGF2, fluorescence 635/667; higher = more signal
# Chain of Fibroblast growth factor 2 (Homo sapiens) (P09038 whole entry, looked up): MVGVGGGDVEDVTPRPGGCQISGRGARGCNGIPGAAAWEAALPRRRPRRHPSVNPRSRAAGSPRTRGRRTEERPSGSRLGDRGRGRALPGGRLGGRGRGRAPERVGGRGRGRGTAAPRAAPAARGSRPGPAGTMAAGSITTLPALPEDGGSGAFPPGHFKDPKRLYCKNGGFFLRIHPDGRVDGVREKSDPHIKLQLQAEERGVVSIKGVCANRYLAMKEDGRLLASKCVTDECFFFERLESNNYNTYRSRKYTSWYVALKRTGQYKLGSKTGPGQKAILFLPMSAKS
# [15] = mitochondrial membrane potential change in A549 cells, profiling panel, cell-based, JC-1 fluorescence, basal, 24 h, 100 nL (AID 1138); settings: higher = more signal;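 further: A549 lung adenocarcinoma cells under basal conditions with no added stimulus; test concentration not given here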
# Lefty1 = Lefty1 binders on small-molecule microarrays, primary screen, biochemical, small-molecule microarray, 635/667 nm fluorescence (AID 1139); settings: small-molecule microarray binding, fluorescence 635/667; higher = more signal
# [16] = tested on: wheat germ agglutinin (Triticum aestivum), Alexa647-labelled; assay: wheat germ agglutinin binders on compound microarrays, profiling panel, artefact control for SMM control-protein annotation, biochemical, small-molecule microarray, 635/667 nm fluorescence (AID 1140); settings: WGA-A647 binding, 635 nm fluorescence, higher = more signal;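 further: score merges 667 nm feature emission with signal to noise over triplicate slides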
# [17] = molecular target: Luciferin 4-monooxygenase (Photinus pyralis) (UniProt P08659); assay: firefly luciferase enzyme inhibitors, primary screen, biochemical, luminescence, purified enzyme, 2006 set (AID 1141); settings: SteadyGlo luminescence, 30 min, higher = more signal, called active from +8 up or from −8 down;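 further: cell-free assay with purified firefly luciferase at 100 ng per well in PBS; test concentration not given here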
# Chain of Luciferin 4-monooxygenase (Photinus pyralis) (P08659 whole entry, looked up): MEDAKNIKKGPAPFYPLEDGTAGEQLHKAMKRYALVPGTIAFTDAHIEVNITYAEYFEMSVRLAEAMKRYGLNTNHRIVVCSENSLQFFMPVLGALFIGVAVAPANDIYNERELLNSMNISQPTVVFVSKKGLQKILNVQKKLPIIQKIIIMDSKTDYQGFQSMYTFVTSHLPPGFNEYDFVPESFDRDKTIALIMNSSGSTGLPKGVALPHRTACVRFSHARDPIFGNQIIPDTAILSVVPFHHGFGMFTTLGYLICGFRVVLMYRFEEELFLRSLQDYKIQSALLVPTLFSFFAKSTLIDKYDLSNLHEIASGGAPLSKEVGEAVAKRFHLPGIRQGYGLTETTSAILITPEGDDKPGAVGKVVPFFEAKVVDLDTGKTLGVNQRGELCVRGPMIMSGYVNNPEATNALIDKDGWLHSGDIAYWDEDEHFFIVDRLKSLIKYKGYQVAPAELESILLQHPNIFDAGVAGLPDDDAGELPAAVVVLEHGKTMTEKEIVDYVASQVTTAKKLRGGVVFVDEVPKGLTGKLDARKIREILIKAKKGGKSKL
Compound,composite z-score (Albumin (Bos taurus)),composite Z-score [1],composite z-score [2],composite z-score [3],composite z-score [4],composite z-score [5],composite z-score [6],composite z-score (Sam68 (KHDRBS1)),composite z-score [7],composite z-score [8],composite z-score [9],composite z-score [10],composite z-score [11],composite z-score [12],composite z-score [13],composite z-score [14],z-score [15],composite z-score (Lefty1),composite z-score [16],z-score [17]
COc1ccc(C(=O)Nc2ccc(CN3C(=O)[C@@]4(O[C@@H](CC(=O)N(CCO)Cc5ccccc5)[C@H]([Si](C)(C)c5ccc(OC)cc5)[C@H]4C)c4ccccc43)cc2)cc1,0.469,0.226 (inactive),-0.222,-0.172,0.294,0.678,-0.294,0.0422,1.01,1.1,0.757,0.066,0.385,0.0715,0.35,0.936,-0.266,1.11,1.1,0.594 (inactive)
CCCN1C(=O)[C@@]2(c3ccc([N+](=O)[O-])cc3)CC(=O)N(C3CCCCC3)[C@@H]2c2ccc(CO)cc21,-0.328,2.02 (inactive),-0.15,-0.112,-0.139,0.361,-0.435,0.268,0.649,0.31,0.993,-0.281,0.584,-0.138,1.2,1.08,-0.755,0.466,0.198,0.289 (inactive)
COC(=O)c1ccc(OC)c(/C=C\CC(OC(=O)c2ccncc2)c2ccccc2)c1 (stereo not given),-0.311,0.63 (inactive),-0.0077,-0.168,0.387,0.0584,-0.304,-0.0077,1.37,0.535,0.429,-0.0099,-0.111,-0.237,1.1,1.22,1.64,0.904,0.947,-1.89 (inactive)
C=C(C)C1CN([C@H](CO)c2ccccc2)C(=O)/C1=C\c1ccccc1 (stereo not given in full),0.252,-0.137 (inactive),-0.0647,-0.0741,0.158,-0.574,0.027,0.168,0.467,0.0006,-0.288,0.145,-0.234,0.237,0.803,1.14,-1.06,-0.0605,0.726,0.264 (inactive)
O=C1c2ccccc2[C@](Cc2ccccc2I)(C(=O)NCCN2CCOCC2)[C@H](c2ccc(CO)cc2)N1Cc1ccccc1C(F)(F)F,0.543,-0.0238 (inactive),-0.0014,-0.0771,0.594,2.09,0.329,1.29,-0.408,1.13,0.218,1.18,0.334,0.88,0.447,0.0123,2.25,0.246,0.418,-0.0684 (inactive)
C=CCOC(=O)[C@H]1[C@@H]2C(=O)O[C@@H](c3ccccc3)[C@@H](c3ccccc3)N2[C@@H](c2ccc(OCCOC(=O)[C@@H]3C[C@@H]4C(=O)N[C@@H](Cc5ccccc5)C(=O)N4[C@@H]3c3ccc(O)cc3)cc2)[C@]12C(=O)Nc1ccc(I)cc12,-0.257,0.661 (inactive),0.698,-0.092,0.218,1.33,-0.052,1.16,0.915,0.92,1.15,1.15,0.307,-0.0558,1.4,1.25,-1.28,0.924,0.0495,-0.409 (inactive)
[N-]=[N+]=NCc1ccccc1[C@H]1OC(c2ccc(OCCCO)cc2)=N[C@@]1(CCS(=O)(=O)c1ccccc1)C(=O)NCCN1CCOCC1,0.888,0.516 (inactive),0.596,0.163,0.621,2.76,0.654,1.3,-0.222,0.944,1.35,1.27,0.907,1.04,0.777,0.188,0.577,-0.237,0.57,-3.06 (inactive)
COC(=O)C[C@H]1O[C@]2(C(=O)N(C)c3ccccc32)[C@@H](C)[C@@H]1[Si](C)(C)c1ccccc1,-0.0967,-0.142 (inactive),0.16,-0.171,0.288,0.198,0.216,0.898,0.816,0.593,0.83,0.941,0.764,0.794,1.05,0.856,0.186,0.966,0.219,1.24 (inactive)
CCCCCCc1nc(Cc2cc(OC)c(OC)c(OC)c2)c(C)c2c1[Si](C(C)C)(C(C)C)OC2,-0.287,0.108 (inactive),-0.13,-0.178,-0.0168,0.0854,-0.251,0.294,0.19,0.0356,0.0303,0.127,-0.38,-0.24,0.281,0.444,0.374,0.267,0.108,-0.123 (inactive)
COc1cc(CO)cc(I)c1O[C@H]1C=C(C(=O)NCCO)C[C@@H](N(CCN2CCOCC2)C(=O)C2CCCO2)[C@@H]1O (stereo not given in full),-0.184,0.204 (inactive),0.0261,-0.0684,-0.107,-0.61,-0.0581,-0.0878,0.365,-0.0855,0.0704,0.413,0.192,-0.0246,0.132,0.144,1.48,0.159,-0.139,-0.91 (inactive)
